Bioassay records: PubChem BioAssay, several laboratories
697 NFkB inh – lowers PMA/ionomycin-induced NF-kB signal in 697 B cells | 697 B-cell NF-kB luciferase reporter, 16 h | inhibition, % at 4 µM | 0.33% of 330,000 active; in the data active means inhibition above about 35%
CSC inhib – blocks cancer stem cells | cancer stem cell-like cells viability, luminescence | inhibition, % at 7.5 µM | 1.1% of 300,000 active | AID 2717; in the data active means inhibition above about 75%; inconclusive means no clear call, values can overlap the other calls; tested in HMLE shEcad cells
Mdm2 MdmX PPI – human Mdm2/MdmX binding inhibition; SaOS-2 split-luciferase Mdm2/MdmX complementation, luminescence; 3% of 330,000 active; AID 485346; inhibition, % at 8 µM;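 active means inhibition of at least 50% at 8 µM in the primary screen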
Target sequence (O15151 whole entry, looked up): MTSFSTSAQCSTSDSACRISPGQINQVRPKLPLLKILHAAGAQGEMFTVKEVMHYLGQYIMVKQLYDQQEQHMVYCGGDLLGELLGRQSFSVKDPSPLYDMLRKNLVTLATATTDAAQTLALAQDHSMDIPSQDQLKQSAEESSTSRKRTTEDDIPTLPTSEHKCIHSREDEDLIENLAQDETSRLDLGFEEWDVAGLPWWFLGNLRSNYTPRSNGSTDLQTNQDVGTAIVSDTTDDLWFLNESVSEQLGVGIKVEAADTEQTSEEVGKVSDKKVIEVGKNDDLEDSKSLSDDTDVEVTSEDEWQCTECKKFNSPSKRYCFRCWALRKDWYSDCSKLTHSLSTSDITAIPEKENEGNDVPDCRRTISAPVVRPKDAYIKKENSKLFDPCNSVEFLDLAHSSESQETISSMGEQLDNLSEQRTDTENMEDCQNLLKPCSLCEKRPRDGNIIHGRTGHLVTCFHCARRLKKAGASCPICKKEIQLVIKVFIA
Target sequence (Q00987 whole entry, looked up): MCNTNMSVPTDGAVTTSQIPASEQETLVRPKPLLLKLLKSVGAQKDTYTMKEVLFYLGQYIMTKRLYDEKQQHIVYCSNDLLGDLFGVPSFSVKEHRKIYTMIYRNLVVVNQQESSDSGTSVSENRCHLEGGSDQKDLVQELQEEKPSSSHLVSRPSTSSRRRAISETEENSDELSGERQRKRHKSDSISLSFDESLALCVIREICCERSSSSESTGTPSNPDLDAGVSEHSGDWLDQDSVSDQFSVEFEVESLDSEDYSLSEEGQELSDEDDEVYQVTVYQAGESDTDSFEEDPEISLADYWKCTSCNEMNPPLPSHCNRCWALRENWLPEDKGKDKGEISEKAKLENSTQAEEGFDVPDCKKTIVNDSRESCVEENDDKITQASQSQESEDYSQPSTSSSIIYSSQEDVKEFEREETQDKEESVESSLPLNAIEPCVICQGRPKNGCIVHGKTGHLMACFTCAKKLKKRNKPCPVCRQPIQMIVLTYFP
Beta cell apopt – beta cell apoptosis inhibition; INS-1E cytokine-induced death, ATP luminescence, 48 h; percent of positive-control rescue, neutral wells zero; protection from apoptosis, % (concentration not given with the values); 0.8% of 300,000 active; AID 435005;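 active means Every replicate reaches about 75%, or at least half do and their mean reaches it too, limit read from the data; inconclusive means At least half of replicates reach the limit but their mean does not; inactive means Under half of replicates reach the limit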;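 further: higher means more ATP so stronger rescue from cytokine killing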
Jurkat NFkB inh – inhibitors of the PMA/ionomycin-induced NF-kB reporter in Jurkat cells | PMA/ionomycin-induced NF-kB luciferase reporter, luminescence | inhibition, % at 4 µM | 0.53% of 330,000 active; in the data active means inhibition above about 50%
Gli-Sufu block – Gli-Sufu pathway antagonism | Sufu-KO-LIGHT fibroblasts, Gli luciferase reporter luminescence | inhibition, % at 5 µM | 0.74% of 340,000 active | AID 588413;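 active means inhibition above about 55%, limit read from the data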
Mdm2 MdmX conf – confirmation of human Mdm2/MdmX interaction inhibitors. shares compounds with Mdm2 MdmX PPI. Mdm2-MdmX binding, luminescent assay. inhibition, % at 8 µM. 55% of 10,000 active. AID 489028; in the data active means inhibition above about 40%
FLuc counter – counter-screen for Mdm2/MdmX inhibitors: full-length luciferase | shares compounds with Mdm2 MdmX PPI | SaOS-2 full-length luciferase counterscreen, luminescence | inhibition, % at 8 µM | 77% of 6,200 active;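 active means mean inhibition at 8 µM reaching about 37%, which flags the compound as non-specific, limit read from the data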;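 further: p53-null SaOS-2 cells with luciferase driven by a doxycycline-inducible promoter; compound on cells about two nights before reading with doxycycline added after day one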
Hits are given with their value; . = inactive; ? = inconclusive; / = no result shown. Most compounds without a hit are left out; they make up all but 4.5% or so of the library.

SMILES	697 NFkB inh	CSC inhib	Mdm2 MdmX PPI	Beta cell apopt	Jurkat NFkB inh	Gli-Sufu block	Mdm2 MdmX conf	FLuc counter
Cc1nn(-c2ccccc2)c(C)c1C(=O)N1CCN(S(=O)(=O)c2ccccc2)CC1	.	.	.	.	.	.	/	/
CCOC(=O)CC/C(=N\NC(N)=O)c1ccc(OC)c(Cl)c1	.	.	.	.	.	.	/	/
CCc1cc(C(=O)N2CCN(S(=O)(=O)c3ccccc3F)CC2)sc1C	.	.	.	.	.	.	/	/
COc1cc(/C=C/C(=O)O)ccc1OS(=O)(=O)c1ccc(C)cc1	.	.	.	.	.	.	/	/
C#CCOCCOCCOCCNc1nc(N2CCN(C(=O)CCCCCCCCCCNC(=O)[C@H](CO)n3cc(CCCSC)nn3)CC2)nc(N2CCN(C(=O)CCCCCCCCCCNC(=O)[C@H](CCCCN)n3cc(C[C@@H](C)CC)nn3)CC2)n1	.	127	100	.	.	/	57	.
COc1cccc(NC(=O)Nc2nc(SC(C)(C)C)ns2)c1	.	95.6	93.2	/	.	.	72.2	57.1
CCN(CC)C(=O)[C@H]1CC(CC(=O)NCC23CC4CC(CC(C4)C2)C3)C(=O)N2CCc3c([nH]c4ccc(OC)cc34)[C@]12C (stereo not given in full)	.	/	64	/	/	.	.	/
CCC(=O)Nc1cccc(C(=O)/C=C/c2ccccc2)c1	.	.	95	.	.	.	.	.
O=C(CC1C(=O)NCCN1C(=O)Nc1ccccc1)Nc1cc(Cl)cc(Cl)c1 (stereo not given)	.	.	.	.	.	.	/	/
NC(=O)c1ccc(NC(=O)COC(=O)c2cc3ccccc3cc2O)cc1	.	.	54.5	.	.	.	.	/
Cc1ccc(NC(=S)/N=C(\N)Nc2nc(C)c3cc(C)ccc3n2)c(C)c1	.	.	72	.	.	.	41	79
C#CCn1c(S(=O)(=O)Cc2ccccc2Cl)nc(-c2ccccc2)c1-c1ccccc1	.	.	73	.	.	.	47	84
COc1ccc(NC(=O)CSc2nc3c([nH]c4ccccc43)c(=O)n2C)c(OC)c1	.	.	59.7	.	.	.	.	/
CCOc1ccc(S(=O)(=O)c2c(C(=O)c3ccc(C)cc3)cnc3cc4c(cc23)OCCO4)cc1	.	.	.	.	.	.	/	/
CC(Oc1ccccc1)C(=O)N1CCN(c2ccc(N3CCCCC3)nn2)CC1 (stereo not given)	.	.	.	/	.	.	/	/
CC(=O)/C(=C\N(C)C)Sc1ccc(Cl)cc1	.	.	.	/	.	.	/	/
CCOc1ccc2nc(C)cc(Nc3ccc(N4CCOCC4)cc3)c2c1	.	.	.	.	.	/	.	/
COc1ccc(OC)c(C(=O)/C=C/c2ccccc2C(F)(F)F)c1	.	99	89	.	.	.	65	.
CCC(=O)NC(=S)Nc1ccc(NC(=S)NC(=O)c2ccccc2)cc1	/	/	/	/	/	.	/	/
Cc1cc(-c2ccc(C)c(S(=O)(=O)NCC3CCN(Cc4ccccc4F)CC3)c2)on1	.	/	.	.	.	.	/	/
Cc1cccc(CS(=O)(=O)c2ncc(Cl)c(C(=O)NCc3ccccc3)n2)c1	.	.	83.1	.	.	.	65.7	.
Nc1c(C(=O)Nc2ccc3c(c2)OCCO3)nnn1Cc1cccc(Cl)c1	.	.	.	.	.	.	/	/
CCSc1nsc(NC(=O)Nc2cccc(F)c2)n1	.	93.3	94.2	/	.	.	88.5	.
C=CCN(c1ccccc1)S(=O)(=O)c1cccc(C(=O)Nc2ccc(N3CCOCC3)cc2)c1	.	/	.	/	.	.	/	/
CCN(CC)S(=O)(=O)c1cc(NC(=O)Cc2ccc(S(=O)(=O)N3CCOCC3)s2)ccc1Cl	/	/	/	/	/	.	/	/
SMILES	697 NFkB inh	CSC inhib	Mdm2 MdmX PPI	Beta cell apopt	Jurkat NFkB inh	Gli-Sufu block	Mdm2 MdmX conf	FLuc counter
COc1ccc(OC)c(-c2nc(C(=O)NCC3CCCO3)cc3c2[nH]c2ccccc23)c1 (stereo not given)	.	.	.	.	.	.	/	/
COc1ccc2nc(N/C(N)=N/C(=S)Nc3c(C)cccc3C)nc(C)c2c1	.	.	57	.	.	.	41	68
CCc1nn(CCCC(=O)N2CCN(c3cccc(C)c3C)CC2)c(=O)c2cc3occc3n12	.	.	92.8	.	.	.	61.4	78.1
O=C(Nc1ccc(CN2CCCCC2)cc1)Nc1ccc(Br)cc1Cl	.	/	73.8	.	.	.	41.8	38.9
COc1cc(C)c(COc2ncnc3ccccc23)cc1OC	.	.	.	.	.	.	/	/
O=c1cc(C(Cl)(Cl)Cl)oc2c1ccc1ccccc12	.	116.4	97.8	.	.	65.4	86.0	51.6
CCCn1c(SCC(=O)N(CC)c2c(N)n(Cc3ccccc3)c(=O)[nH]c2=O)nnc1-c1ccncc1	/	/	/	/	/	.	/	/
CC(=O)Nc1ccc(C(=O)NC2CCSc3ccccc32)cc1 (stereo not given)	.	.	.	.	.	.	/	/
CC(=O)NC(c1ccco1)c1cc(F)c2cccnc2c1O (stereo not given)	.	.	56.7	82.0	.	.	49.2	44.2
CC1CCC/C=C/C(=O)c2c(O)cc(O)cc2CC(=O)O1 (stereo not given)	.	.	100	.	.	.	98	56
Cc1cc(/C=C2\SC(=S)NC2=O)c(C)n1-c1cccc(O)c1	.	.	.	.	.	.	/	/
CC(C)n1cc(CN2CCCC(C(=O)Nc3cccc(-c4cc5ccccc5[nH]4)c3)C2)cn1 (stereo not given)	.	.	78.4	.	.	.	.	/
CCOC(=O)c1cc(-c2ccccc2)sc1NC(=O)CN1C(=O)c2ccccc2C1=O	.	.	.	.	.	.	/	/
COc1ccc(C[C@H]2CN3C(=NC[C@@H]3C(C)C)N2C[C@H](C)NC(=O)c2ccc(C)c(Br)c2)cc1	.	.	52	.	.	.	.	/
Nc1ncc(Br)cc1S(=O)(=O)NCCC(=O)NCCc1ccccc1	.	.	.	.	.	.	/	/
CN1CCN(Cc2cccc(Oc3ccccc3)c2)CC1	.	.	.	.	.	.	/	/
CC(C)NC(=S)N=Nc1c(O)[nH]c2ccc(C(C)C)cc12	.	.	55	.	.	.	.	51
CC(=O)O[C@@H]1C[C@H]2C(C)(C)C(=O)C=C[C@]2(C)[C@H]2CC[C@@]3(C)[C@H](c4ccoc4)OC(=O)[C@H]4O[C@]43[C@@]21C	.	.	98.1	.	.	.	71.2	.
CS(=O)(=O)c1ccc(C(=O)Nc2ccc(N3CCOCC3)cc2)c(Cl)c1	.	.	.	.	.	.	/	/
COc1cccc(CCN2CCC(CNS(=O)(=O)c3cc(-c4cc(C)no4)ccc3C)CC2)c1	.	.	54.9	.	.	.	49.8	67.0
Cc1ccc(Nc2ccc([N+](=O)[O-])cn2)cc1Cl	.	.	.	.	.	.	/	/
CCc1ccc(OCCNc2cc(N3CCNC(C)C3)ccc2[N+](=O)[O-])cc1 (stereo not given)	.	/	95.2	.	.	.	.	75.5
O=C(OCn1ncc(Cl)c(Cl)c1=O)c1ccc(C(F)(F)F)cc1	.	/	72	/	.	.	74	53
O=C(Nc1ccncc1NC(=O)c1cccc([N+](=O)[O-])c1)c1cccc([N+](=O)[O-])c1	.	.	87.4	.	.	.	55.5	.
Cc1ccc(-c2nc(CS(=O)CC(=O)NCc3ccco3)c(C)o2)cc1 (stereo not given)	.	.	.	.	.	.	/	/
